Bioassay records deposited in PubChem BioAssay by National Center for Advancing Translational Sciences (NCATS).
Rows were chosen to be rich in hits. Some 12% of all compounds tested hit in one or more screens of this group.
JMJD2A Tudor – inhibitors of human JMJD2A Tudor domain; O75164; 390,000 compounds, 4.4% hits; AID 504339; AlphaScreen JMJD2A-Tudor / H3K4me3 peptide binding; Potency, µM (top dose mostly 114 µM), without a hit: top-dose activity change, negative = inhibition, hits mostly inhibitors; note: potency is the fitted concentration of half-maximal effect; % is set by controls: 0 for no effect and ±100 for the full control effect; nearly all actives have a fitted effect of over 50% in size
Sfp inh – blocks B. subtilis Sfp PPTase activity; 310,000 compounds, 3.5% hits; Biochemical Sfp PPTase activity, qHTS; Q9F4F7; AID 1490; Potency, µM, for the others: largest response in the series, negative = inhibition, actives largely listed as inhibitors;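 note: the enzyme is Sfp with the accession as filed and its product quenches rhodamine fluorescence; potency is the fitted concentration of half-maximal effect; 0% = enzyme reaction without inhibitor and -100% = no enzyme wells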
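Sfp 15 nM + cpd, 15 min RT; start w/ rhodamine-CoA 5 uM, BHQ-2-YbbR 12.5 uM (final); 50 mM Hepes pH 7.6, 10 mM MgCl2, 0.01% NP-40, 0.01% BSA; read 525/598 nm at 0 and 30 min.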
HP1b chromo inh – inhibitors of HP1-beta chromodomain binding to methylated histone tails | Potency, µM (doses to about 114 µM), for inactives: top-dose activity change, negative = inhibition, hits mostly inhibitors | 390,000 compounds, 0.56% hits | P83916 | AlphaScreen HP1-beta / biotin-H3K9me3 peptide binding; note: potency is the fitted concentration of half-maximal effect; nearly all actives have a fitted effect of over 70% in size
Target sequence (P83916 whole entry, looked up): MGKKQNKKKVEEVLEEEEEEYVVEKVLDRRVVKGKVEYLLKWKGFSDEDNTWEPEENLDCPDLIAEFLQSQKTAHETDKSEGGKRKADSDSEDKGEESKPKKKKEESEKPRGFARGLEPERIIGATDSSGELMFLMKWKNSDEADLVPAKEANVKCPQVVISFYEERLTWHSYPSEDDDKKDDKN
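Compound inhibition of the preformed complex between 50 nM HP1-beta and 50 nM biotinylated H3K9me3 peptide was read by AlphaScreen. Buffer was PBS pH 7.4 with 0.01% Tween-20. Incubations ran 30 min at room temperature, with 10 ug/mL donor/acceptor beads.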
PLK1 PBD block – inhibitors of human PLK1 polo-box domain binding. P53350. Plk1 PBD binding of FITC phosphopeptide, fluorescence polarization. Potency, µM, without a hit: max response, negative = inhibition, most hits filed as inhibitors. 360,000 compounds, 2.8% hits. AID 720504; note: potency is the fitted concentration of half-maximal effect; series mostly up to about 57 µM; % is set by controls: 0 for no effect and ±100 for the full control effect; nearly all actives have a fitted effect of over 65% in size
G9a inh-1 – G9a (human) methyltransferase inhibition | G9a H3K9 monomethylation, AlphaScreen, 2 h | Potency, µM (top dose mostly 102 µM), for inactives: at the highest dose activity, negative = inhibition, hits mostly inhibitors | 350,000 compounds, 8.8% hits; note: potency is the fitted concentration of half-maximal effect; % is set by controls: 0 for no effect and ±100 for the full control effect; nearly all actives have a fitted effect of over 75% in size
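Using a bead-based AlphaScreen, monomethylated H3K9 product from 2 h room-temperature reactions (G9a 20 nM, peptide 500 nM, SAM 20 uM) was detected with 0.5 ug/mL rabbit anti-H3K9me1 antibody.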
BAZ2B inh – BAZ2B (human) inhibition; Q9UIF8; AlphaScreen BAZ2B-H3K14Ac peptide displacement; Potency, µM (top dose mostly 114 µM), without a hit: at the highest dose activity change, negative = inhibition, actives largely listed as inhibitors; 360,000 compounds, 4.4% hits; note: potency is the fitted concentration of half-maximal effect; % is set by controls: 0 for no effect and ±100 for the full control effect; nearly all actives have a fitted effect of over 60% in size
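Multi-concentration screen (max 110 uM) measuring displacement of acetylated histone H3 peptide from BAZ2B by AlphaScreen, using 50 nM protein, 50 nM peptide and 10 ug/mL streptavidin donor plus Ni-chelate acceptor beads.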
JMJD2E inh-1 – JMJD2E demethylase inhibition by 8HQ compounds | shares compounds with BAZ2B inh | JMJD2E demethylase, FDH-coupled NADH fluorescence | Potency, µM (top dose mostly 57 µM), for inactives: at the highest dose activity, negative = inhibition, usual class: inhibitors | 130 compounds, 89% hits
ME-1 prolif – ME-1 cell growth inhibition; Potency, µM (series often up to 56.1 µM), for the others: at the highest dose activity change, negative = inhibition, most hits filed as inhibitors; shares compounds with BAZ2B inh; 140 compounds, 20% hits; ME-1 cell proliferation, ATP luminescence, 48 h
JMJD2E inh-2 – JMJD2E (human) demethylase inhibition, confirmation | AID 2677 | 140 compounds, 93% hits | Recombinant JMJD2E, FDH-coupled NADH fluorescence (FDH is formaldehyde dehydrogenase) | Potency, µM (top dose mostly 56.8 µM), without a hit: top-dose activity change, negative = inhibition, hits mostly inhibitors | shares compounds with JMJD2A Tudor
FDH inh – FDH (Pseudomonas putida) inhibition counter-screen; shares compounds with JMJD2A Tudor; FDH enzyme assay, NADH fluorescence kinetic; Potency, µM (highest dose often 56.7 µM), without a hit: at the highest dose activity, negative = inhibition, hits mostly inhibitors; 140 compounds, 10% hits; AID 2680
Target sequence (P46154 whole entry, looked up): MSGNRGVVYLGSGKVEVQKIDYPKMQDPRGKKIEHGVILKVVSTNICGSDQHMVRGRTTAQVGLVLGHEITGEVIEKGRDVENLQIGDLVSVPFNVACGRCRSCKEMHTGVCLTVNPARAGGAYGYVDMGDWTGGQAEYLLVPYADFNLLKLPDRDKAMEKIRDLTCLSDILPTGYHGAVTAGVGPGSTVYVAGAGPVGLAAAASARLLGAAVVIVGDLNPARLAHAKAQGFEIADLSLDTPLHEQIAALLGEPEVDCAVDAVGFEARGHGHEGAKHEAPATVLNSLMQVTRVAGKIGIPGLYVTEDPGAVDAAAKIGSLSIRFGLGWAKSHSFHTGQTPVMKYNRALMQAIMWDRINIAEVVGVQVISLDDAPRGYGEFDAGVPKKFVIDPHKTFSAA
JMJD2E MS inh – human KDM4E demethylase inhibition | shares compounds with JMJD2A Tudor | recombinant JMJD2E demethylation, MALDI-TOF-MS | Potency, µM, usual class: inhibitors | 45 compounds, 90% hits | AID 2688;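 active = compounds whose IC50 for blocking JMJD2E demethylation is below 100 µM; inconclusive = dose dependent effect but IC50 above 100 µM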
G9a inh-2 – inhibits human G9a histone lysine methyltransferase, hit confirmation; shares compounds with JMJD2A Tudor; G9a H3K9 monomethylation, AlphaScreen, 2 h; Potency, µM, usual class: inhibitors; 370 compounds, 89% hits; AID 588344; note: potency is the fitted concentration of half-maximal effect; nearly all actives have a fitted effect of over 65% in size
TbPYK confirm – confirmation of Trypanosoma brucei pyruvate kinase inhibitors. shares compounds with PLK1 PBD block. recombinant TbPYK, Kinase-Glo ATP luminescence. Potency, µM (top dose mostly 76.9 µM), for inactives: at the top dose activity change, negative = inhibition, most hits filed as inhibitors. 890 compounds, 67% hits; note: potency is the fitted concentration of half-maximal effect; % is set by controls: 0 for no effect and ±100 for the full control effect; nearly all actives have a fitted effect of over 70% in size
TbPYK orthogonal – orthogonal confirmation of Trypanosoma brucei pyruvate kinase inhibitors | Potency, µM (series often up to 76.9 µM), without a hit: top-dose activity change, negative = inhibition, actives largely listed as inhibitors | 890 compounds, 62% hits | shares compounds with PLK1 PBD block | recombinant TbPYK, ADP-Glo luminescence, 60 min | AID 720584; note: potency is the fitted concentration of half-maximal effect; % is set by controls: 0 for no effect and ±100 for the full control effect; nearly all actives have a fitted effect of over 75% in size
Active calls of the source: *; ? = inconclusive; . = no result shown; ! = not active in a repeat; [ ] = remark or other dose. Unless noted, calls come from the whole dose curve; as a rule, active = well fitted curve in the direction sought with a large enough effect; inconclusive = small, poorly fitted or top-dose-only effect, or another doubt; inactive = no such curve, though single readings can be large; an effect the other way counts as inactive or inconclusive.

SMILES	JMJD2A Tudor	Sfp inh	HP1b chromo inh	PLK1 PBD block	G9a inh-1	BAZ2B inh	JMJD2E inh-1	JMJD2E inh-2	FDH inh	others
Cc1c(C(=O)N/N=C/c2ccc(N3CCOCC3)cc2)nc2ccccn12	-6%	12%	42%	-6%	-5%	-4%	.	.	.
NC(=O)c1ccc(O)c2ncccc12	13µM*	.	.	.	.	.	4.6µM*	4.6µM*	-9%	JMJD2E MS inh=90*
O=C(NCCO)C1CCN(S(=O)(=O)c2ccc(F)cc2)CC1	-11%	3%	24%	-3%	-1%[59 µM]	2%	.	.	.
CC1=NN(c2ccccc2)C(=O)/C1=C/C=C/c1ccc(N(C)C)cc1	2.5µM*	-7%	2.5µM*	0%	2µM*	2µM*	.	.	.	ME-1 prolif=?;TbPYK confirm=25µM*;TbPYK orthogonal=11%
Nc1nc(-c2ccccc2)c(N=Nc2ccccc2Cl)s1	13µM*	-3%	18µM*	-5%	10µM*	10µM*	.	.	.	ME-1 prolif=-14%[25.6 µM]
CCN(CC)c1ccc(C=Nc2ccc(C)cc2)c(O)c1	-2%	-17%	72%	-11%	?	14%	.	.	.
Oc1ccc(Oc2ccccc2F)c2cccnc12	50µM*	.	.	.	.	.	8.9µM*	13µM*	-9%	JMJD2E MS inh=17*
O=[N+]([O-])c1c(C(Cl)Cl)nn(-c2ccccc2)c1N1CCCC1	25µM*	3%	?	-6%	?	13µM*	.	.	.	ME-1 prolif=-9%[25.6 µM]
Oc1cc(Nc2ccccc2)cc2cccnc12	?	.	17%	.	19%[12.7 µM]	?	?	?	-18%
O=C(NNC(=O)c1cccs1)c1ccc(Cl)c(Cl)c1	-10%	3%	3%	-6%	2%[59 µM]	0%	.	.	.
C[C@@]12C(=O)N(c3ccc(C(F)(F)F)cc3)C(=O)N1[C@@H]1c3ccccc3OC[C@@H]1[C@H]2c1ccccc1	-21%	18%	23%	-10%	13%	-6%	.	.	.
O=C(O)c1ccnc2c(O)cccc12	.	.	.	.	43%[12.7 µM]	1.8µM*	1.4µM*	1.4µM*	.	JMJD2E MS inh=8.2*
CCCCCCCC/C=C\CCCCCCCC(N)=O	.	0%	.	.	28%[59 µM]	.	.	.	.
N#Cc1cc2c(nc1SCc1ccc(Cl)nc1)CCCCC2	75%	-2%	126%	-1%	30%[12.7 µM]	30%	.	.	.
CN1CCN(C(CNC(=O)C(=O)Nc2ccc(F)cc2F)c2ccc3c(c2)OCO3)CC1 (stereo unspecified)	-16%	.	14%[57 µM]	.	-4%[59 µM]	-8%	.	.	.
Cc1ccc2c(cnn2C(=O)CCC(=O)N2CCCCC2C)c1 (stereo unspecified)	-2%	-4%	41%	-9%	23%	-3%	.	.	.
CCOc1ccc(C(c2c(O)cc(C)n(Cc3ccco3)c2=O)N2CCN(C)CC2)cc1 (stereo unspecified)	?	.	1%[57 µM]	.	?	-10%	.	.	.
O=C(c1cccnc1)N1CCN(Cc2ccc3c(c2)OCO3)CC1	6.3µM*	?	?	-7%	?	50µM*	.	.	.	G9a inh-2=7.1*
Oc1ccc(COc2ccccc2Cl)c2cccnc12	79µM*	.	.	.	.	.	13µM*	13µM*	-27%
Oc1ccc(CNc2cccnc2)c2cccnc12	22µM*	.	.	.	.	.	6.5µM*	13µM*	-18%	JMJD2E MS inh=26*
c1ccc(-c2ccccn2)nc1	?	-10%	68%	-5%	14µM*!	79µM*	.	.	.	ME-1 prolif=-13%
CCOC(=O)c1ccc(N2C(=O)c3[nH]nc(-c4ccccc4)c3C2c2ccc(CC)cc2)cc1 (stereo unspecified)	-31%	.	29%	.	-28%[59 µM]	.	.	.	.
Oc1cccc2cc(N3CCCC3)cnc12	.	.	.	.	.	.	18µM*	18µM*	-9%
CN1CCN(c2cc(-c3cc(O)c4ncccc4c3)ccn2)CC1	25µM*	.	19%	.	1%[12.7 µM]	7.9µM*	16µM*	16µM*	-9%
COc1ccc(NC(=O)N2CCC3(CC2)CCN(C(=O)c2cccc(F)c2)CC3)cc1	.	18%	.	.	-2%[12.7 µM]	.	.	.	.
SMILES	JMJD2A Tudor	Sfp inh	HP1b chromo inh	PLK1 PBD block	G9a inh-1	BAZ2B inh	JMJD2E inh-1	JMJD2E inh-2	FDH inh	others
Cc1cc(F)ccc1NC(=O)c1c(C)oc2c1C1=NCCN1C=N2	-17%	.	12%	.	23%[59 µM]	-1%	.	.	.
CC(C)(C)OC(=O)N/N=C\C=C\c1ccc2c(c1)OCO2	3%	6%	49%	-1%	21%[59 µM]	10%	.	.	.
O=S(=O)(NCc1ccccc1F)c1ccc(O)c2ncccc12	.	.	.	.	.	.	23µM*	18µM*	-36%
CCC(=O)NC(c1ccc(F)cc1)c1cc(Cl)c2cccnc2c1O (stereo unspecified)	-12%	.	.	.	.	.	16µM*	16µM*	-18%
O=[N+]([O-])c1ccccc1NCc1ccc(O)c2ncccc12	?	.	.	.	.	.	4.5µM*	10µM*	-27%	JMJD2E MS inh=12*
Oc1ccc(CCc2ccccc2)c2cccnc12	45µM*	.	.	.	.	.	7.1µM*	9.1µM*	9%	JMJD2E MS inh=90*
COc1ccc(Br)cc1CNc1ccc(S(N)(=O)=O)cc1	-6%	5%	4%	-12%	-3%[59 µM]	-24%	.	.	.
CN1CCN(C(=O)c2cccc(-c3cc(O)c4ncccc4c3)c2)CC1	50µM*	.	51%	.	-3%[12.7 µM]	13µM*	16µM*	16µM*	-18%
COc1cccc(NC(=O)CN(C)C(=O)CCNS(=O)(=O)c2ccc(C)cc2)c1	-16%	.	31%	-6%	1%[59 µM]	12%	.	.	.
O=C(Nc1ccccc1F)c1ccc(O)c2ncccc12	.	.	.	.	2%[12.7 µM]	20µM*	29µM*	35µM*	.	JMJD2E MS inh=41*
